This is an account of results in PubChem BioAssay (Tox21).

Several values for one entry are separate records, joined by “and”; a condition that tells them apart may be missing. Identical values can stand only once. Inconclusive results are not listed. A call without a number means that no potency is given here. A structure can be active in one record and inactive in another. Activity calls are given as the source filed them. Calls follow the shape of the dose curve; as a rule, active = well fitted cell-killing curve with a large enough effect in the repeat runs (not every such curve was filed as active); inconclusive = weak or mixed curves, or effect the other way; inactive = no such curve, though single readings can be large or run the other way.
Potency is read from the fitted curve at half-maximal effect.

The nature of the assay: qHTS assay to identify small molecule antagonists of the farnesoid-X-receptor (FXR) signaling pathway - cell viability counter screen (AID 743221). Also: nearly all actives have a fitted effect of over 50% in size. The settings on record: FXR-bla HEK293T viability, CellTiter-Glo luminescence, 16 h; series mostly up to 62.6 µM. The source says: National Center for Advancing Translational Sciences [NCATS]
NIH Chemical Genomics Center [NCGC]
U.S. Environmental Protection Agency [EPA]
National Institutes of Environmental Health Sciences [NIEHS]
National Toxicology Program [NTP]
U.S. Food and Drug Administration [FDA]
The farnesoid-X-receptor (FXR), a nuclear hormone receptor, is highly expressed in liver, intestine, kidney and adrenal cortex. Natural ligands of FXR are the bile acids (Cholic acid, Chenodeoxy cholic acid etc). FXR is an important regulator of diverse metabolic pathways, including the bile acid homeostasis, lipid and glucose metabolisms. FXR regulates the expression of target genes by binding either as a monomer or as a heterodimer with the retinoid X receptor (RXR). Numerous studies have reported that FXR exerts protective function during cholestasis, diabetes, liver regeneration, and cancer. To identify compounds that inhibit FXR signaling, GeneBLAzer FXR-UAS-bla HEK 293T cell line (Invitrogen, Carlsbad, CA) containing a beta-lactamase reporter gene under the control of a UAS response element was used to screen the Tox21 10K compound library. The cytotoxicity of the Tox21 compound library against the FXR-bla cell line was tested in parallel by measuring the cell viability using CellTiter-Glo assay in the same wells.
Tox21 Assay Protocol Summary:
FXR-bla cells were dispensed at 5000 cells/5uL/well in 1536-well black wall/clear bottom plates using a Multidrop Combi (Thermo Fisher Scientific, Waltham, MA) dispenser. After the assay plates were incubated at 37 C and 5% CO2 for 5 h, 23 nL of compounds dissolved in DMSO, positive controls or DMSO only was transferred to the assay plate by a Pintool station (Kalypsys, San Diego, CA), followed by addition of 1 uL Chenodeoxycholic acid (50 uM, final concentration in the wells). The assay plates were incubated at 37C for 16 h. After 1 uL of LiveBLAzerTM B/G FRET substrate was added using a Bioraptr Flying Reagent Dispenser (FRD) workstation (Beckman Coulter, Indianapolis, IN), the plates were incubated at room temperature for 2 h, and fluorescence intensity was measured by an Envision plate reader (PerkinElmer, Shelton, CT). For cell viability readout that measures cytotoxicity, 4uL/well of CellTiter-Glo reagent was added into the assay plates using a Bioraptr FRD. After 30 min incubation at room temperature, the luminescence intensity in the plates was measured using a ViewLux plate reader (PerkinElmer).
Consider `CCN(CC)CCCC(C)Nc1ccnc2cc(Cl)ccc12` (stereo not given), for which the Potency result was “inactive”. As to `C=C(C)C(=O)O[C@H]1C[C@@H]2CC[C@@]1(C)C2(C)C`, the Potency result is “inactive”. For `CCCCN(CCCC)CCCC`, the Potency result is “inactive”. To `O=C(CC(C(=O)OC1CCCCC1)S(=O)(=O)O)OC1CCCCC1` (stereo not given) belongs “inactive”. As to `O=c1[nH]c(=O)n([C@H]2CCCO2)cc1F`, the Potency result is “inactive”.

With `O=C(O)c1ccccc1C(c1ccc(O)cc1)c1ccc(O)cc1`, the Potency entry was “inactive”. For the compound `CCC(O)OCCCOC` (stereo not given), the Potency entry is “inactive”. To `C#C[C@]1(O)CC[C@H]2[C@@H]3CCC4=CC(=O)CC[C@@H]4[C@H]3CC[C@@]21C` belongs “inactive”; to `C[C@H]1C[C@@H]2[C@H]([C@@H](O)C[C@@]3(C)[C@H]2CC[C@]3(O)C(=O)CO)[C@@]2(C)C=CC(=O)C=C12`, “inactive”. For `OC[C@H]1O[C@@](CO)(O[C@H]2O[C@H](CO)[C@@H](O)[C@H](O)[C@H]2O)[C@@H](O)[C@@H]1O`, the Potency entry was “inactive”. To `Fc1ccc(Br)cc1` belongs “inactive”; to `CCCCC(CC)CO` (stereo not given), “inactive”.

Take `CN(C)CCCN`: the Potency entry was “inactive”. To `CCCCCCCCCCCCc1ccccc1` belongs “inactive”; to `C#CCN(C)Cc1ccccc1`, “inactive”.

Consider `CC1=CCC2CC1C2(C)C` (stereo not given), for which the Potency result is “inactive”. Take `N[C@@H](Cc1cc(I)c(Oc2cc(I)c(O)c(I)c2)c(I)c1)C(=O)O`: the Potency result is “inactive”. To `CCCCCCCCC/C=C/CC1CC(=O)OC1=O` (stereo not given) belongs “inactive”; to `O=C(O)CC(C(=O)O)C(CC(=O)O)C(=O)O` (stereo not given), “inactive”.

In the case of `OCc1cccnc1`, the Potency entry is “inactive”. For the compound `c1ccc(OCCOc2ccccc2)cc1`, the Potency entry was “inactive”. To `CCCCC(CC)COC(=O)C(C#N)=C(c1ccccc1)c1ccccc1` (stereo not given) belongs “inactive”; to `CC(=O)c1ccccc1`, “inactive”.

Consider `O=S(=O)(O)c1ccc2ccccc2c1`, for which the Potency result is “inactive and 34.8 µM (active)”. To `CCCCCC1=CCCC1=O` belongs “inactive”. To `CC(C)CC(=O)CC(C)C` belongs “inactive”; to `CCCCCCOCCO`, “inactive”; to `C=C(C)C(=O)OCCOCCOCCOC(=O)C(=C)C`, “inactive”. For `C/C=C1/CC2C=CC1C2` (stereo not given), the Potency result was “inactive”. To `O=S1(=O)CC=CC1` belongs “inactive”; to `C=CCOC(=O)c1ccccc1C(=O)OCC=C`, “inactive”; to `Cc1occc(=O)c1O`, “inactive”. To `CCCCCCCCCCCCCCCO` belongs “inactive”. To `c1ccc2c(c1)ccc1ccccc12` belongs “inactive”. On to `CC(c1cc2ccccc2s1)N(O)C(N)=O` (stereo not given), for which the Potency entry was “inactive”. Consider `O=P(OC(CCl)CCl)(OC(CCl)CCl)OC(CCl)CCl`, for which the Potency entry is “inactive”. To `CCOC(=O)NNc1nncc2ccccc12` belongs “inactive”. For the compound `OCCOCCN1CCN(C2=Nc3ccccc3Sc3ccccc32)CC1`, the Potency result was “inactive”. Take `CCCCCCCCCCCCCCO`: the Potency entry is “inactive”. Consider `Cc1ccc2oc(=O)ccc2c1`, for which the Potency result is “inactive”.
